Test results from ChEMBL document CHEMBL1961873, “Compounds: GSK PKIS; Assays: Nanosyn kinase panel” (2012).

Assays:
[1] = target: T1, Inhibitor of nuclear factor kappa-B kinase subunit epsilon (Homo sapiens) (UniProt Q14164); conditions: at 1 µM;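 further: reported values are averaged percent inhibition figures against human IKKε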
T1 sequence (whole entry): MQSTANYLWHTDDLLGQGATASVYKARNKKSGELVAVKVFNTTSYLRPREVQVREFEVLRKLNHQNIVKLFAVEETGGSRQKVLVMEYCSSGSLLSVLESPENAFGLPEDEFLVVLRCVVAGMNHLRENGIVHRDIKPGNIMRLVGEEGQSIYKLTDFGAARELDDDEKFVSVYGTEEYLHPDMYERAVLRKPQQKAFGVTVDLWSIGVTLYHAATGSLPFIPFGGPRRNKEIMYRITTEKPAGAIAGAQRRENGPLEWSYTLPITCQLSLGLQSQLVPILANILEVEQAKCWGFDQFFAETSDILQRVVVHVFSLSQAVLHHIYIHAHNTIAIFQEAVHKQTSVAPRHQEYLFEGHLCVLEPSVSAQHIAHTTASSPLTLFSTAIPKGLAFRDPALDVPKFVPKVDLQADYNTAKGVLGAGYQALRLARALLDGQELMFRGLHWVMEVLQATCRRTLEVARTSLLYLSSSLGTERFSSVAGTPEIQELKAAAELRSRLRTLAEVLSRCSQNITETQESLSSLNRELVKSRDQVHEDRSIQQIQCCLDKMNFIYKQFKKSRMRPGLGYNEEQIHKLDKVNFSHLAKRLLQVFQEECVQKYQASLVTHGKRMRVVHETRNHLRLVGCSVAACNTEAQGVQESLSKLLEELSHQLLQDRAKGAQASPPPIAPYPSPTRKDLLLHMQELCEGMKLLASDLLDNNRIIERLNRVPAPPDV

[2] = target: T2, Serine/threonine-protein kinase Nek1 (Homo sapiens) (UniProt Q96PY6); conditions: at 0.1 µM
T2 sequence (whole entry): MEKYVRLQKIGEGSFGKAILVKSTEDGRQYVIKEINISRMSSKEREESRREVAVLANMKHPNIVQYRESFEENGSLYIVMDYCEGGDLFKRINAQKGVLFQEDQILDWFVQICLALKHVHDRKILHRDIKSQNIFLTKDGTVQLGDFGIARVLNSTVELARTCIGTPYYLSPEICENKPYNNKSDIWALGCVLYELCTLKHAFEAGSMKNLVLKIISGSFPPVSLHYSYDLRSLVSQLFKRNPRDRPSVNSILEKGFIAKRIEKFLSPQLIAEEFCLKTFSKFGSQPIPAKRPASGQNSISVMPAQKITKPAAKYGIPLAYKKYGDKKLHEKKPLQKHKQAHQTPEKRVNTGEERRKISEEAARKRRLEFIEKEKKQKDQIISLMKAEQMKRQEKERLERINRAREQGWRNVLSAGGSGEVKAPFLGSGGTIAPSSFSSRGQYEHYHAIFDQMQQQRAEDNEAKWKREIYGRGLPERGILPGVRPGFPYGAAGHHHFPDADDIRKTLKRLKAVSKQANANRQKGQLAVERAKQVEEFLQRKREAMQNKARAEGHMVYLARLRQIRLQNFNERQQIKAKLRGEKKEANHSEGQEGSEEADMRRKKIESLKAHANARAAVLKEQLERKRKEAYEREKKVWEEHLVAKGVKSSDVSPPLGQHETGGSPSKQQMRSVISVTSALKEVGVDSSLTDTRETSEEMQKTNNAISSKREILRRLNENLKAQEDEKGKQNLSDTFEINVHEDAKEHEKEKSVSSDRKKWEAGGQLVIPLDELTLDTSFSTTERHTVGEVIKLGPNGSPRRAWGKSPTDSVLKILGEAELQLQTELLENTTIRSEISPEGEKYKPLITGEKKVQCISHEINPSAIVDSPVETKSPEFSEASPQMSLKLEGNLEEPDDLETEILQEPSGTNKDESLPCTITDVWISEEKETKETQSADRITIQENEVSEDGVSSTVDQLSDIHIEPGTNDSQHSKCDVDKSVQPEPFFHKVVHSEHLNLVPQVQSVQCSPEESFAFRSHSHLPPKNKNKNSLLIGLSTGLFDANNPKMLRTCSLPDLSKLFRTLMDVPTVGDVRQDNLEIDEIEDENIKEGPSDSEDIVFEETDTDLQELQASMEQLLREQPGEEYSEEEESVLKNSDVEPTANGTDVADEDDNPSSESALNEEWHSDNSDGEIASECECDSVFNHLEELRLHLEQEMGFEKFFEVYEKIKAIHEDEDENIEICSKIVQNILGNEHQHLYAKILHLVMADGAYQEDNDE

[3] = target: T2, Serine/threonine-protein kinase Nek1 (Homo sapiens); conditions: at 1 µM
[4] = target: T3, Serine/threonine-protein kinase Nek2 (Homo sapiens) (UniProt P51955); conditions: at 0.1 µM
T3 sequence (whole entry): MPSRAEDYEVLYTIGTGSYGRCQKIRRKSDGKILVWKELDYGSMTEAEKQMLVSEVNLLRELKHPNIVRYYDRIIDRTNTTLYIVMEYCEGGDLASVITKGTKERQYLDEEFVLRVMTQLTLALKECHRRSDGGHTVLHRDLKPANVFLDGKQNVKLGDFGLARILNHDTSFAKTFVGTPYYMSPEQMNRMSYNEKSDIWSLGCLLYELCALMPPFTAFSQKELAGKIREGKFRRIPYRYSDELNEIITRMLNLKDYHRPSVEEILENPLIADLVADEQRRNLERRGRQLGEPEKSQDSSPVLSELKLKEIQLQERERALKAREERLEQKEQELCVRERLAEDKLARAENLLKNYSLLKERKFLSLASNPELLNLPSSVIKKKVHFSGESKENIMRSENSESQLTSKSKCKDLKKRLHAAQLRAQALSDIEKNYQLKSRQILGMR

[5] = target: T3, Serine/threonine-protein kinase Nek2 (Homo sapiens); conditions: at 1 µM
[6] = target: Serine/threonine-protein kinase Nek6 (Homo sapiens) (UniProt Q9HC98); conditions: at 0.1 µM
Chain of Serine/threonine-protein kinase Nek6 (Homo sapiens) (Q9HC98 whole entry): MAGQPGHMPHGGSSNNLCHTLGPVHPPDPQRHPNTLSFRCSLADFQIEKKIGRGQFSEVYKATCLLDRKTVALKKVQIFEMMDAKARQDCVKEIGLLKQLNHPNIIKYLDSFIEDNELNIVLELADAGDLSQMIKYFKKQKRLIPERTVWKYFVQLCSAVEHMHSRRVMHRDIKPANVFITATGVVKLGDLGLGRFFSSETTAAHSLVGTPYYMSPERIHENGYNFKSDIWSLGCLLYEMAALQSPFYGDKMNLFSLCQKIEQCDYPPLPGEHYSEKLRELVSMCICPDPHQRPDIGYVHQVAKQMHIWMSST

[7] = target: Serine/threonine-protein kinase Nek6 (Homo sapiens) (UniProt Q9HC98); conditions: at 1 µM
[8] = target: Serine/threonine-protein kinase Nek7 (Homo sapiens) (UniProt Q8TDX7); conditions: at 0.1 µM
Chain of Serine/threonine-protein kinase Nek7 (Homo sapiens) (Q8TDX7 whole entry, looked up): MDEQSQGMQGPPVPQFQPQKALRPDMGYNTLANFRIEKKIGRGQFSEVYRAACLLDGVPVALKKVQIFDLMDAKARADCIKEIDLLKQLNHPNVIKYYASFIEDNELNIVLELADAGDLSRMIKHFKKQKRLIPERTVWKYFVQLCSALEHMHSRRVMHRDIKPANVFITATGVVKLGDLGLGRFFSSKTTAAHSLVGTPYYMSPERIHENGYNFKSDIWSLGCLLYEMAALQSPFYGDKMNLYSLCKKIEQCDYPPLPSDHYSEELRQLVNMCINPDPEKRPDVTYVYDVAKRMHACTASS

[9] = target: Serine/threonine-protein kinase Nek7 (Homo sapiens) (UniProt Q8TDX7); conditions: at 1 µM
[10] = target: T4, Serine/threonine-protein kinase Nek9 (Homo sapiens) (UniProt Q8TD19); conditions: at 0.1 µM
T4 sequence (whole entry): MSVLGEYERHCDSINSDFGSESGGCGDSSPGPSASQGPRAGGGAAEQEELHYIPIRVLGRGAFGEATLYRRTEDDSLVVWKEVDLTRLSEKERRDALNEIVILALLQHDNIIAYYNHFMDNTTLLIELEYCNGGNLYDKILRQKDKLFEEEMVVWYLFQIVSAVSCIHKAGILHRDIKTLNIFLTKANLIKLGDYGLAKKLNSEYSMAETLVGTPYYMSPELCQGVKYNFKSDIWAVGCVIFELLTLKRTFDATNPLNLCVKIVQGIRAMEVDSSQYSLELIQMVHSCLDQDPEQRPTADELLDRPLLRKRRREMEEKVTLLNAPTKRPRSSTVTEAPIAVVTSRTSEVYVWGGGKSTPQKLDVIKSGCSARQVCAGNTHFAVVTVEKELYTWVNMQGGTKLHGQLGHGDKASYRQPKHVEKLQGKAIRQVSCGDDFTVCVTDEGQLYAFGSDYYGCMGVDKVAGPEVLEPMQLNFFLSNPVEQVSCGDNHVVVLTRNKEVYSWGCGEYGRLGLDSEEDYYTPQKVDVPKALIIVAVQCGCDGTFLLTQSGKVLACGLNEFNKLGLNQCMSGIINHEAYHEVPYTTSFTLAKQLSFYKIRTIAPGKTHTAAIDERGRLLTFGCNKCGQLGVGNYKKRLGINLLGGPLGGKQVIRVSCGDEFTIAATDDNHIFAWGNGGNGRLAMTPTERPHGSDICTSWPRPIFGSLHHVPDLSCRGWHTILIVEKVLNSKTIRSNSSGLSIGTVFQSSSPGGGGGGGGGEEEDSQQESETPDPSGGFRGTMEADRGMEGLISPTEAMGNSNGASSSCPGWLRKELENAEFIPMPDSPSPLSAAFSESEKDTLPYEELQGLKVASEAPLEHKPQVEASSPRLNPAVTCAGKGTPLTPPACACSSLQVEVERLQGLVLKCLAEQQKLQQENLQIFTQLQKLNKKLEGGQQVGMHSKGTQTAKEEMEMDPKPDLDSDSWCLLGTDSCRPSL

[11] = target: T4, Serine/threonine-protein kinase Nek9 (Homo sapiens); conditions: at 1 µM
[12] = target: Serine/threonine-protein kinase PLK1 (Homo sapiens) (UniProt P53350); conditions: at 0.1 µM
Chain of Serine/threonine-protein kinase PLK1 (Homo sapiens) (P53350 whole entry): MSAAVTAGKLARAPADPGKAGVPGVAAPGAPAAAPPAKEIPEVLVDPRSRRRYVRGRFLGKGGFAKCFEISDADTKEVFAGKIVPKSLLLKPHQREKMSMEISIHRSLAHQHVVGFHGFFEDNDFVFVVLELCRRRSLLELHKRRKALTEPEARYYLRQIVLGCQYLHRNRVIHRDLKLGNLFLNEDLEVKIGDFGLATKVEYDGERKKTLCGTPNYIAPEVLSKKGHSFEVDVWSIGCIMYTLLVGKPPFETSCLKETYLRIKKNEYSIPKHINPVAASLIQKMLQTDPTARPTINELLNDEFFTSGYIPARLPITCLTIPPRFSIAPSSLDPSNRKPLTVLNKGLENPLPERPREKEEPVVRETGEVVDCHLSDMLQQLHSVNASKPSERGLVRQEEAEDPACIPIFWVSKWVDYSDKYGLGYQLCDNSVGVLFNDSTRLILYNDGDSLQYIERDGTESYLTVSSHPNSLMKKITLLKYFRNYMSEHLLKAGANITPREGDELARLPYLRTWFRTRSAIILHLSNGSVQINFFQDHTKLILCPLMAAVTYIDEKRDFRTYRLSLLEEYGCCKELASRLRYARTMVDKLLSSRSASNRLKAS

[13] = target: Serine/threonine-protein kinase PLK1 (Homo sapiens) (UniProt P53350); conditions: at 1 µM
[14] = target: T5, Dual specificity protein kinase TTK (Homo sapiens) (UniProt P33981); conditions: at 0.1 µM
T5 sequence (whole entry): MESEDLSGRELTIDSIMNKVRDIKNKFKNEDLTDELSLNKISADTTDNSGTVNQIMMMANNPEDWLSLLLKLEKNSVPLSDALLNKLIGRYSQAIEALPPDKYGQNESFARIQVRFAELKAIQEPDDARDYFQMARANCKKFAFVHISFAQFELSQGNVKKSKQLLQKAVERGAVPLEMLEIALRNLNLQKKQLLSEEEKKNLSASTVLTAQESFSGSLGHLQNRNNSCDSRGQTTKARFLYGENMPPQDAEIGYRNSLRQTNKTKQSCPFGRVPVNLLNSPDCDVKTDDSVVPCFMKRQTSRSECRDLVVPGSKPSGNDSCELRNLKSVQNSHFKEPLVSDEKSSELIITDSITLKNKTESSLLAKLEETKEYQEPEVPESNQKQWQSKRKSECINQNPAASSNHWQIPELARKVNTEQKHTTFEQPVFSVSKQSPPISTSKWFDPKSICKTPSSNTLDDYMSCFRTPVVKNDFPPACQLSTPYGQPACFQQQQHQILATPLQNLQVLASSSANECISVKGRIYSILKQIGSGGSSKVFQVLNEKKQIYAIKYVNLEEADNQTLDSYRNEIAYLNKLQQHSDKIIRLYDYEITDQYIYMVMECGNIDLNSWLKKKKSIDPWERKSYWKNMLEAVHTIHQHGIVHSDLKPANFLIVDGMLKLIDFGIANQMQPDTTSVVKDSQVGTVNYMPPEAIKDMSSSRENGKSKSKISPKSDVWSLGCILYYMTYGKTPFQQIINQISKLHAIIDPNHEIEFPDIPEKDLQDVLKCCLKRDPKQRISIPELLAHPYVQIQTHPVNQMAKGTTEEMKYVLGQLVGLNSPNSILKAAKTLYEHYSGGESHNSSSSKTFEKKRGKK

[15] = tested on: T6, Receptor-type tyrosine-protein kinase FLT3 (Homo sapiens), P36888 [D835Y]; conditions: at 1 µM
T6 sequence (whole entry): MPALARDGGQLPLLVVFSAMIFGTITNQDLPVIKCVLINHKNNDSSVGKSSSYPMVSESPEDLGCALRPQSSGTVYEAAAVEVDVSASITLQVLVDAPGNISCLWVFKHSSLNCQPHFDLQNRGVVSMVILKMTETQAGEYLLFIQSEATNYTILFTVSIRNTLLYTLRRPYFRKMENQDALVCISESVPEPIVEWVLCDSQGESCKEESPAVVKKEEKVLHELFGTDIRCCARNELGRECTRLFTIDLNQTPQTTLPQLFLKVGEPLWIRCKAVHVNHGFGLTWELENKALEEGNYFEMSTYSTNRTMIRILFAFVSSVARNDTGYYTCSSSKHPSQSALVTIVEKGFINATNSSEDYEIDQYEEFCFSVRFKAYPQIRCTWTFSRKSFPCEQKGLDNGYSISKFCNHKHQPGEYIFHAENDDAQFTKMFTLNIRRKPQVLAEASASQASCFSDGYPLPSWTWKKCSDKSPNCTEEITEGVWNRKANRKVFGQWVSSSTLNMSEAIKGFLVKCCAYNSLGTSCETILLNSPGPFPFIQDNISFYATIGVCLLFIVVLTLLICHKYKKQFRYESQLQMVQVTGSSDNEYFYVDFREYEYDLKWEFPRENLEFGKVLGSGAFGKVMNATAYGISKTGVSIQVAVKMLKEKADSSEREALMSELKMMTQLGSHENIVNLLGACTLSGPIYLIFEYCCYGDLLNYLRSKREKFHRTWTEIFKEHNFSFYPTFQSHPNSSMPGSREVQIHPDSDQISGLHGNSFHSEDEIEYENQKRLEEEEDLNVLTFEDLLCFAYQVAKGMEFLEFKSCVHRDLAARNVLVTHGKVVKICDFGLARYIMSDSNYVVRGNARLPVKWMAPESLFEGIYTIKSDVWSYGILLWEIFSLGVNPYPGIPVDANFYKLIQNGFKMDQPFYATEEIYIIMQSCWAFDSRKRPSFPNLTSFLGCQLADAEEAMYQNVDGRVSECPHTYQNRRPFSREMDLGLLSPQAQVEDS

[16] = target: Vascular endothelial growth factor receptor 3 (Homo sapiens) (UniProt P35916); conditions: at 0.1 µM
Chain of Vascular endothelial growth factor receptor 3 (Homo sapiens) (P35916 whole entry): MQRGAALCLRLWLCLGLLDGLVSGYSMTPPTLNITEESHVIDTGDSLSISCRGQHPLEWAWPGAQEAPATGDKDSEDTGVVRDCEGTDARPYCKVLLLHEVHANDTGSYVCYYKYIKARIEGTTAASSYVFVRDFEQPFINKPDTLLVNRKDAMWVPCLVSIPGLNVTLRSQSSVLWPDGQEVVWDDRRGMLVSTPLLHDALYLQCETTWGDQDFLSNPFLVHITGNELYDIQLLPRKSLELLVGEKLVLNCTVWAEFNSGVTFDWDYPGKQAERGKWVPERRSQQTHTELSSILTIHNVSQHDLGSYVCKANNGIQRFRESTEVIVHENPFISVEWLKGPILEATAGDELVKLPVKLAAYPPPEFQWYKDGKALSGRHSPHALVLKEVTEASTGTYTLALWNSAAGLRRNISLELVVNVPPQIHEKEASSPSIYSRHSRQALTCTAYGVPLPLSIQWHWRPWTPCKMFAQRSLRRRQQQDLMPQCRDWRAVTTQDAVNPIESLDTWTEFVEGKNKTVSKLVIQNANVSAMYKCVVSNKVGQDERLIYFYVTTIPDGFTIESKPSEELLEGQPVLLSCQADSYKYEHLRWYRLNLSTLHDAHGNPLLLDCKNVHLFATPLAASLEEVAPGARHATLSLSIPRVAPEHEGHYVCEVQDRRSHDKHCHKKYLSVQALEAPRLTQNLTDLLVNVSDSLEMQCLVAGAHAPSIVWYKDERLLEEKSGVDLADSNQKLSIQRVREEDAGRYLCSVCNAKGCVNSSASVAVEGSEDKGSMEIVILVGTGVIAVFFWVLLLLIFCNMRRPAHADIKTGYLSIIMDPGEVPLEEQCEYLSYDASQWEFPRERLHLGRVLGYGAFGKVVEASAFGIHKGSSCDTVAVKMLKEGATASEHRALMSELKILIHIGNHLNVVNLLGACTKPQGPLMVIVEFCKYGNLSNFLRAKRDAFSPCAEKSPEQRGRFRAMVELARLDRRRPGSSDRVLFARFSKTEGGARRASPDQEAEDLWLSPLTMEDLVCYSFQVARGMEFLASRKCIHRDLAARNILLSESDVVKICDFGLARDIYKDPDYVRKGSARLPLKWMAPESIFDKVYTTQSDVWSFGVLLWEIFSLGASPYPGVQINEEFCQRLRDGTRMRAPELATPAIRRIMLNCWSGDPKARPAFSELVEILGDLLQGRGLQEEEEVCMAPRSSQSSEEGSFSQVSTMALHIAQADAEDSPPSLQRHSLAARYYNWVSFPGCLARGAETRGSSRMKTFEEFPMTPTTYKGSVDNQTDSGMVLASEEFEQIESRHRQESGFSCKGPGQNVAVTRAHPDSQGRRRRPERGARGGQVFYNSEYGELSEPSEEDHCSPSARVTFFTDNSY

[17] = target: Vascular endothelial growth factor receptor 3 (Homo sapiens) (UniProt P35916); conditions: at 1 µM
[18] = target: Macrophage colony-stimulating factor 1 receptor (Homo sapiens) (UniProt P07333); conditions: at 0.1 µM
Chain of Macrophage colony-stimulating factor 1 receptor (Homo sapiens) (P07333 whole entry): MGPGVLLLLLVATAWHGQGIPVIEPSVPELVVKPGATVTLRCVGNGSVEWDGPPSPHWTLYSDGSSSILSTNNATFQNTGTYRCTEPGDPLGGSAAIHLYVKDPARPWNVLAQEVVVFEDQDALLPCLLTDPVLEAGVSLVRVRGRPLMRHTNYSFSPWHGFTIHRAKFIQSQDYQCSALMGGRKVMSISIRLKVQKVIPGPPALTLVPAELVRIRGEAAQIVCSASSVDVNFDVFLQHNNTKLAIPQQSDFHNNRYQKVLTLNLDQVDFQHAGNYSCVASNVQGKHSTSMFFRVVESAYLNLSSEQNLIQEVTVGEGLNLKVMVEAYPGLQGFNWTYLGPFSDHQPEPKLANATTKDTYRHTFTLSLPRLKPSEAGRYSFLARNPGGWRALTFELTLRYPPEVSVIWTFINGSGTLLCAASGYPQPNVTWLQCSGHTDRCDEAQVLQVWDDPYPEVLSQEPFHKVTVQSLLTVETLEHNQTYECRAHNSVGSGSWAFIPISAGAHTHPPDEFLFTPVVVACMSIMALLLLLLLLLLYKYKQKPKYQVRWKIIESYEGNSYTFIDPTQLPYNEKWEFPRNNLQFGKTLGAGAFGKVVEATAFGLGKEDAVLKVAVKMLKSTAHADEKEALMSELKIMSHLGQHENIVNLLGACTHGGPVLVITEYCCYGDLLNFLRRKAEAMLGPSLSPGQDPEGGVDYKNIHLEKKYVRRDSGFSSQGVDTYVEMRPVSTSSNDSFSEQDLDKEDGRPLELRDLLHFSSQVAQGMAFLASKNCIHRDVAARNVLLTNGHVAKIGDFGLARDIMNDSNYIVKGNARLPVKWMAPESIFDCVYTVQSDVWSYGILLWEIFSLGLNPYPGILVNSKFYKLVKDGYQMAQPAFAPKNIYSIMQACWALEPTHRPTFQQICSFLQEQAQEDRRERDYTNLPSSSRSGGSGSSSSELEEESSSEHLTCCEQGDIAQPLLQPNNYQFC

[19] = target: Macrophage colony-stimulating factor 1 receptor (Homo sapiens) (UniProt P07333); conditions: at 1 µM
[20] = target: Tyrosine-protein kinase Fyn (Homo sapiens) (UniProt P06241); conditions: at 0.1 µM
Chain of Tyrosine-protein kinase Fyn (Homo sapiens) (P06241 2-537 limits assumed): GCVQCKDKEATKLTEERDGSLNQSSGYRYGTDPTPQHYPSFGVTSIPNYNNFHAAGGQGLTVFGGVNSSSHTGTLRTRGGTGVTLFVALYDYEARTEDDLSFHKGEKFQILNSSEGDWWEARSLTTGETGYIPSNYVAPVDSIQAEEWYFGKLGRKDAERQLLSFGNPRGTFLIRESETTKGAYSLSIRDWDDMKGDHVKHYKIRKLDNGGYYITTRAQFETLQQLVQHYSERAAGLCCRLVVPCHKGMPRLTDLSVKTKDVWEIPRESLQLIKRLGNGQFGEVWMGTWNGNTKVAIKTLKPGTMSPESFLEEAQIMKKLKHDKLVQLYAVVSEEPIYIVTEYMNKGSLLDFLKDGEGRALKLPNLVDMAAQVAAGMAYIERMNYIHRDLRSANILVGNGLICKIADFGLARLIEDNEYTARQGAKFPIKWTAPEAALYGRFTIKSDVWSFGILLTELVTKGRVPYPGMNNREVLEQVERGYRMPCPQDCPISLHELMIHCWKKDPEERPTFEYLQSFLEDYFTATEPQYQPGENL

| Compound | inhibition [1] [%] | inhibition [2] [%] | inhibition [3] [%] | inhibition [4] [%] | inhibition [5] [%] | inhibition [6] [%] | inhibition [7] [%] | inhibition [8] [%] | inhibition [9] [%] | inhibition [10] [%] | inhibition [11] [%] | inhibition [12] [%] | inhibition [13] [%] | inhibition [14] [%] | inhibition [15] [%] | inhibition [16] [%] | inhibition [17] [%] | inhibition [18] [%] | inhibition [19] [%] | inhibition [20] [%] |
| --- | --- | --- | --- | --- | --- | --- | --- | --- | --- | --- | --- | --- | --- | --- | --- | --- | --- | --- | --- | --- |
| C[C@@H](Oc1cc(-n2cnc3ccc(OCC4CCN(C)CC4)cc32)sc1C(N)=O)c1ccccc1C(F)(F)F | -1.35 | 18.4 | 60.5 | 23.6 | 69.2 | -1.61 | 0.33 | -2.74 | -0.71 | 88.3 | 102 | 91.6 | 94.3 | 1.25 | 20.9 | 1.45 | 18.6 | -4.84 | 8.46 | 2.33 |
| COc1cc(Nc2nccc(-c3cnn4ncccc34)n2)cc(OC)c1 | 28.2 | 2.05 | 19.3 | 2.03 | 12 | -0.86 | 2.06 | 2.07 | 3.54 | 17.3 | 69.9 | 6.63 | 36.9 | 7.15 | 77.3 | 10.4 | 45.4 | 68.2 | 94.2 | 7.87 |
